Values joined by “and” are separate entries in the source; they are usually repeats but may differ in a detail not shown here. Identical values can stand only once. Inconclusive results are not listed. For some of these results: Potency and affinity values are given separately. Active and inactive are the calls of the source.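 The calls were made as follows, unless noted: active = compounds whose cell count with miR-34 switched on is under 0.7 times the count with it off; inactive = the rest.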
What was measured:
[1] = liver-stage malaria parasite growth inhibition, primary screen, cell-based, HepG2, luciferase luminescence, HepG2 viability (AID 624349; in the data active = parasite load remaining mostly below about 12%, no sharp cut-off; inactive = mostly above about 10%;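 also: 100% = mean of DMSO negative control wells on the same plate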); details: P. berghei liver stage in HepG2, luciferase luminescence, concentration not given here; parasite load remaining: stronger effect = lower value; viability: measured here: HepG2 viability without parasites
[2] = differential killing of epithelial or mesenchymal cells, primary screen, imaging, PC-3E GFP, TEM4-18 mCherry, co-culture (AID 1345086;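 active = compounds killing one labelled cell type while sparing the other, by normalised counts and ratio limits, not self-fluorescent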;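 as to all read-outs here: cells exposed to compound for 72 h before imaging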;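 as to red/green cell ratio (normalised): normalised mesenchymal count divided by normalised epithelial count so high means epithelial killing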); details: imaging cell counts, at 1 µM; for red/green cell ratio (normalised): actives lie on both sides
[3] = sensitizers of A549 cells to miR-34 induction, primary screen, imaging, A549 dox-inducible miR-34, nuclei and caspase counts (AID 1347080); details: A549 miR-34 inducible, Hoechst nuclei count, 48 h
[4] = survival rescue of mitochondrial mutant cells in low glucose, primary screen, MELAS cybrids, Rieske KO mouse fibroblasts, CellTiter-Glo (AID 1508586;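 active = mean z-score across replicates of 1.96 or higher in either the MELAS or the Rieske mutant cell line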;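 also: z relative to plate mean and SD of compound and empty wells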)
[5] = viability rescue of complex I mutant cybrids, primary screen, cell-based, galactose medium, ATP luminescence (AID 1645843;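 active = z-score of at least 1.8 in each of two replicates, scored against plate mean and spread of sample wells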;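 also: positive z means more ATP and so rescue of galactose-driven cybrid death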); details: complex I mutant cybrid cells, 72 h, stronger effect = higher value
[6] = mitochondrial permeability transition inhibitors (AID 1580; call rule not given here); details: isolated mitochondria, permeability transition inhibition
[7] = polyglutamine-triggered caspase-3 activation inhibitors, cell-based (AID 1583); details: polyglutamine-induced caspase-3 activation, cell assay; stronger effect = higher value;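 tested at 10 µM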
[8] = suppressors of polyQ aggregation in yeast, 75Q-TubU reporter (AID 1593); details: Yeast 75Q polyglutamine aggregation reporter
[9] = rescue of polyQ-huntingtin neuronal dysfunction in worms, whole organism, C. elegans mechanosensory neurons, N-terminal huntingtin (AID 1599); details: touch response, stronger effect = higher value
[10] = inhibitors of mitochondrial cytochrome c release, biochemical, purified mitochondria (AID 1603); details: stronger effect = lower value;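 also: mouse liver mitochondria challenged with calcium chloride; signal normalized to the plate average as 100%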
[11] = inhibitors of polyQ protein aggregation (AID 1604); details: polyglutamine-induced protein aggregation inhibition assay; stronger effect = higher value; tested at 2.5 µM
[12] = enhancers of glutamate uptake in motor neurons, MN-1 cell line (AID 1612); details: MN-1 motor neuron cells, stronger effect = higher value;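 also: tested at 1 µM final; 0% = mean of DMSO vehicle wells on each plate; positive means more glutamate uptake than control and negative means less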
[13] = suppressors of polyglutamine aggregation in yeast, 75Q-TubH (AID 1616); details: S. cerevisiae 75Q-TubH polyglutamine aggregation suppression; stronger effect = higher value
[14] = tested on: Aerobactin synthetase IucA (Klebsiella pneumoniae hvKP1); experiment: Biochemical IucA enzyme inhibition primary screen of the Spectrum library (AID 1346200; call rule not given here;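 also: 100% = wells without compound and 0% = wells lacking enzyme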); details: malachite green pyrophosphate, A620, at 8 µM, stronger effect = lower value
[15] = biological target: Mitogen-activated protein kinase 7 (Homo sapiens) (UniProt Q13164); experiment: ERK5 transactivation activators in reporter cells, primary screen, cell-based, HTS (AID 1508626;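 active = luciferase signal above three times the same-plate solvent-only control wells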;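 also: luciferase driven by Gal4-ERK5 fusion binding five Gal4 sites before minimal TATA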); details: HeLa Gal4-ERK5 transactivation, 18 h, at 5 µM, stronger effect = higher value
Chain of Mitogen-activated protein kinase 7 (Homo sapiens) (Q13164 whole entry, looked up, the tested form may be a part): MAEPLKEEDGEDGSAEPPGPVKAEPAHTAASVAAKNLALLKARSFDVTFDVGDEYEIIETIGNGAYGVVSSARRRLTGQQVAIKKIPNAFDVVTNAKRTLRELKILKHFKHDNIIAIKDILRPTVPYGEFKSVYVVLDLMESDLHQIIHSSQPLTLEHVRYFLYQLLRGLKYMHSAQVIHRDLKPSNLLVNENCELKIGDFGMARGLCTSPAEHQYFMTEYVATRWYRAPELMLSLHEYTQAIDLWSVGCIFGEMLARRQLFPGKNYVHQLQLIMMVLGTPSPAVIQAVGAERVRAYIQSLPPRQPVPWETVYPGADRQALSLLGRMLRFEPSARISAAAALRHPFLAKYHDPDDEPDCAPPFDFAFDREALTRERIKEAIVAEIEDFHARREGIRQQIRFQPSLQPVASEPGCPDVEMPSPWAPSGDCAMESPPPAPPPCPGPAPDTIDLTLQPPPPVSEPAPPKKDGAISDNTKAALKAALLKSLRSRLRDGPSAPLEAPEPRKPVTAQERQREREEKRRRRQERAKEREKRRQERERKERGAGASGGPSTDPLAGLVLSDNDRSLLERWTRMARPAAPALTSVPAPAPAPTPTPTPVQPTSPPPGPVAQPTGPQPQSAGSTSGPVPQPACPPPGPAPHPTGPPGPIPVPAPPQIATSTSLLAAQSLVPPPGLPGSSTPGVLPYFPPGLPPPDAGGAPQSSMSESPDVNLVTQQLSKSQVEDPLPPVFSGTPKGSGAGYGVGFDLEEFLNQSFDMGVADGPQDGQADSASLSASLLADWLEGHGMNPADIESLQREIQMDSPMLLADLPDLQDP

[16] = biological target: NAD(+) hydrolase SARM1 (Homo sapiens) (UniProt Q6SZW1); experiment: SARM1 TIR NADase inhibitors, cell lysate, NAD-Glo luminescence (AID 1508614;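 active = compound whose remaining NAD level is above about 45 nM, limit read from the data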;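 also: higher remaining NAD means stronger inhibition of SARM1 NADase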); details: SAM-TIR HEK293T lysate NADase, at 1 µM, stronger effect = higher value
Chain of NAD(+) hydrolase SARM1 (Homo sapiens) (Q6SZW1 whole entry, looked up): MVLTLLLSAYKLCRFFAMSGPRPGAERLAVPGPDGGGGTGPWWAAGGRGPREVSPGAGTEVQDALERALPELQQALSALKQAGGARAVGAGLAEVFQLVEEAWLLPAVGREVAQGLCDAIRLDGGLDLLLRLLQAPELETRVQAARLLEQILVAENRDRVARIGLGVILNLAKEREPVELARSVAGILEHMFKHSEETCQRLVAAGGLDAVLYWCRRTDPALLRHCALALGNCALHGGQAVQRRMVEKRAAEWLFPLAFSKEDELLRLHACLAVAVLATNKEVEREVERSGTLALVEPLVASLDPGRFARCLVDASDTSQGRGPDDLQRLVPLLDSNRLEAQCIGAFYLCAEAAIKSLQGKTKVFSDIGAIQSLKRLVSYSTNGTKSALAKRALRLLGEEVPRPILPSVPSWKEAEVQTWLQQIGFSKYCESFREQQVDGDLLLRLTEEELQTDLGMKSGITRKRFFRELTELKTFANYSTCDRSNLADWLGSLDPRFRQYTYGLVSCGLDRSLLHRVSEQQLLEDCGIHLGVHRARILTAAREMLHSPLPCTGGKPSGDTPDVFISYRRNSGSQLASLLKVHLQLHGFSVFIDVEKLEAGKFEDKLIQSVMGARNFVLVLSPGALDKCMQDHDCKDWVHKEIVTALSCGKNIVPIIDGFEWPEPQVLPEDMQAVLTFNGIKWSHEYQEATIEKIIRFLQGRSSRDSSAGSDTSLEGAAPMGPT

[17] = reducers of polyQ inclusions in PC12 cells, cell-based, NGF-treated PC12, GFPQ80 (AID 1614); details: PC12 NGF-treated GFP-polyQ80 inclusion reduction;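 also: lower means fewer inclusions and 0 means no inclusions at all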
[18] = measured here: epithelial PC-3E GFP cell survival
[19] = measured here: mesenchymal TEM4-18 mCherry cell survival
[20] = measured here: relative caspase fold change +Dox/-Dox
[21] = measured here: total cells with miR-34 induction, stronger effect = lower value
[22] = measured here: total cells without miR-34 induction
[23] = MELAS cybrid survival, CellTiter-Glo 48 h, stronger effect = higher value
[24] = Rieske KO mouse fibroblast survival, CellTiter-Glo 72 h

With `C[C@H](N)[C@H](O)c1ccccc1` the parasite load remaining [1] was 65.1% (inactive) and 27.2% (inactive), the viability [1] was 97.7% and 73% and the red/green cell ratio (normalised) [2] was 1.19 (inactive). The normalised cell number [2, 18] was 0.91, the normalised cell number [2, 19] was 1.08 and the fold change ([3]; stronger effect = lower value) was 0.856 (inactive) and 0.884 (inactive). For the same molecule, the fold change [3, 20] was 0.745 and 1.02, the cell count [3, 21] was 11600 and 9670 and the cell count [3, 22] was 13500 and 10900. For the same molecule, the z-score [4, 23] was -0.606 (inactive), the z-score [4, 24] was -1.57 and the z-score [5] was -0.235 (inactive).
In the case of `CCCCC[C@H]1C(=O)O[C@H](C)[C@H](NC(=O)c2cccc(NC=O)c2O)C(=O)O[C@@H](C)[C@@H]1OC(=O)CC(C)C`, the EC50 [6] was 300 nM (active), the inhibition [7] was 29.9% and the score [8] was 0.73. The rescue above control [9] was -18, the cytochrome c release ratio [10] was 0.26 and the inhibition of aggregation [11] was 7.32%. The glutamate uptake change [12] was 3.11%, the aggregation suppression score [13] was 0.0257 and the red/green cell ratio (normalised) [2] was 0.71 (inactive). The normalised cell number [2, 18] was 0.78, the normalised cell number [2, 19] was 0.55 and the activity remaining [14] was 111% (inactive). The luciferase signal [15] was 60 AU (inactive).
With `C=CCN=C=S` the red/green cell ratio (normalised) [2] was 0.88 (inactive), the normalised cell number [2, 18] was 1.07 and the normalised cell number [2, 19] was 0.93. For the same molecule, the fold change ([3]; stronger effect = lower value) was 1.01 (inactive), the fold change [3, 20] was 0.842 and the cell count [3, 21] was 7390. For the same molecule, the cell count [3, 22] was 7280 and the remaining NAD [16] was 10 nM (inactive).
With `C[C@]12CCC3[C@@H](CC[C@@]45O[C@@H]4C(O)=C(C#N)C[C@]35C)C1CC[C@@H]2O` (stereo not given in full) the red/green cell ratio (normalised) [2] was 0.77 (inactive), the normalised cell number [2, 18] was 1.16 and the normalised cell number [2, 19] was 0.89. The fold change ([3]; stronger effect = lower value) was 1 (inactive), the fold change [3, 20] was 0.592 and the cell count [3, 21] was 8890. The cell count [3, 22] was 8870.
For `C[C@H]1O[C@H](OC2[C@@H](O)[C@@H](O)C(O)[C@H](O)[C@H]2O)[C@@H](N)C[C@@H]1N=C(N)C(=O)O` (stereo not given in full), the parasite load remaining [1] was 61.4% (inactive), the viability [1] was 141% and the red/green cell ratio (normalised) [2] was 1.07 (inactive). The normalised cell number [2, 18] was 1, the normalised cell number [2, 19] was 1.07 and the fold change ([3]; stronger effect = lower value) was 0.847 (inactive). For the same molecule, the fold change [3, 20] was 1.18, the cell count [3, 21] was 8950 and the cell count [3, 22] was 10600. The z-score [4, 23] was -0.576 (inactive), the z-score [4, 24] was -0.393 and the luciferase signal [15] was 128 AU (inactive). The z-score [5] was 0.075 (inactive).
In the case of `CC(=O)O[C@H]1CC[C@@]2(C)C(=CCC3C2CC[C@]2(C)C(=O)CCC32)C1` (stereo not given in full), the parasite load remaining [1] was 162% (inactive), the viability [1] was 84.8% and the red/green cell ratio (normalised) [2] was 0.81 (inactive). For the same molecule, the normalised cell number [2, 18] was 1.28, the normalised cell number [2, 19] was 1.04 and the activity remaining [14] was 103% (inactive).
For `C#CCN(C)C(C)Cc1ccccc1` (stereo not given), the parasite load remaining [1] was 54.6% (inactive) and 61.7% (inactive), the viability [1] was 101% and 170% and the red/green cell ratio (normalised) [2] was 1.02 (inactive). For the same molecule, the normalised cell number [2, 18] was 1.06, the normalised cell number [2, 19] was 1.07 and the fold change ([3]; stronger effect = lower value) was 0.923 (inactive) and 0.946 (inactive) and 0.891 (inactive). For the same molecule, the fold change [3, 20] was 2.5 and 4.7 and 1.31, the cell count [3, 21] was 9410 and 12100 and 9880 and the cell count [3, 22] was 10200 and 12800 and 11100. The z-score [4, 23] was -0.242 (inactive), the z-score [4, 24] was -0.831 and the z-score [5] was 0.995 (inactive) and 0.67 (inactive).
Work on `CC[C@H]1CN2CCC1C[C@@H]2[C@@H](O)c1ccnc2ccc(OC)cc12` (stereo not given in full) yielded an inhibition [7] of -3.48%, a score [8] of 1.22 and a rescue above control [9] of -8.65. It also gave a cytochrome c release ratio [10] of 0.67, an inhibition of aggregation [11] of 32.5% and a glutamate uptake change [12] of 1.44%. For the same molecule, the inclusion score [17] was 2, the aggregation suppression score [13] was 1.35 and the parasite load remaining [1] was 20% (inactive). The viability [1] was 79.3%, the red/green cell ratio (normalised) [2] was 0.99 (inactive) and the normalised cell number [2, 18] was 1.01. For the same molecule, the normalised cell number [2, 19] was 1 and the activity remaining [14] was 117% (inactive).
